Experimental data reported in PubChem BioAssay AID1159580 (chemical genetic matrix, 2015).
Hit rate of the full screen: of about 5,500 compounds, about 2,000 (36%) were called active. About 18% were inconclusive and are not listed. Rule as the data show it: active = normalized growth mostly below about 0.91 (no sharp cut-off); inconclusive = no clear call, values can overlap the other calls; inactive = mostly above about 0.92. This is one part of the list.

Assay: chemical genetic growth profiling, strain panel (AID 1159580);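 also: tested at 20 µM; growth read once vehicle control cultures reached saturation at 30 °C; 1 = growth at the plate median or of vehicle wells; lower values mean less growth of the strain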
Conditions: growth OD
[1] = S. cerevisiae deletion strains, locus YAL013W, strain DEP1, hits give low values
[2] = S. cerevisiae deletion strains, locus YBR229C, strain ROT2, hits give low values
[3] = S. cerevisiae deletion strains, locus YCL061C, strain MRC1, hits give low values
[4] = S. cerevisiae deletion strains, locus YDL101C, strain DUN1, hits give low values
[5] = S. cerevisiae deletion strains, locus YDR150W, strain NUM1, hits give low values
[6] = S. cerevisiae deletion strains, locus YEL061C, strain CIN8, hits give low values
[7] = S. cerevisiae deletion strains, locus YGR078C, strain PAC10, hits give low values
[8] = S. cerevisiae deletion strains, locus YHR030C, strain SLT2, hits give low values
[9] = S. cerevisiae deletion strains, locus YHR087W, strain rtc3, hits give low values
[10] = S. cerevisiae deletion strains, locus YJR043C, strain POL32, hits give low values
[11] = S. cerevisiae deletion strains, locus YJR075W, strain HOC1, hits give low values
[12] = S. cerevisiae deletion strains, locus YLR039C, strain RIC1, hits give low values
[13] = S. cerevisiae deletion strains, locus YLR058C, strain SHM2 (second series), hits give low values
[14] = S. cerevisiae deletion strains, locus YLR085C, strain ARP6, hits give low values
[15] = S. cerevisiae deletion strains, locus YLR262C, strain YPT6, hits give low values
[16] = S. cerevisiae deletion strains, locus YML094W, strain GIM5, hits give low values
[17] = S. cerevisiae deletion strains, locus YMR219W, strain ESC1, hits give low values
[18] = S. cerevisiae deletion strains, locus YMR263W, strain SAP30, hits give low values
[19] = S. cerevisiae deletion strains, locus YMR307W, strain GAS1, hits give low values
[20] = S. cerevisiae deletion strains, locus YNL128W, strain TEP1, hits give low values
[21] = S. cerevisiae deletion strains, locus YNL153C, strain GIM3, hits give low values
[22] = S. cerevisiae deletion strains, locus YNL298W, strain CLA4 (second series), hits give low values
[23] = S. cerevisiae deletion strains, locus YNL322C, strain KRE1, hits give low values
[24] = S. cerevisiae deletion strains, locus YNR030W, strain Alg12, hits give low values
[25] = S. cerevisiae deletion strains, locus YOL006C, strain TOP1, hits give low values
[26] = S. cerevisiae deletion strains, locus YPL055C, strain LGE1, hits give low values
[27] = S. cerevisiae deletion strains, locus YPL241C, strain CIN2, hits give low values
[28] = S. cerevisiae deletion strains, locus YPR135W, strain CTF4, hits give low values
[29] = S. cerevisiae strains, strain wild type, hits give low values
[30] = S. cerevisiae deletion strains, locus YGR229C, strain SMI1, hits give low values
[31] = S. cerevisiae deletion strains, locus YAL040C, strain CLN3, hits give low values
[32] = S. cerevisiae deletion strains, locus YCL061C, strain MRC1 (second series), hits give low values
[33] = S. cerevisiae deletion strains, locus YER002W, strain NOP16, hits give low values
[34] = S. cerevisiae deletion strains, locus YNL175C, strain NOP13, hits give low values
[35] = S. cerevisiae deletion strains, locus YNL197C, strain WHI3, hits give low values
[36] = S. cerevisiae deletion strains, locus YNL224C, strain SQS1, hits give low values
[37] = S. cerevisiae deletion strains, locus YOR083W, strain WHI5 (second series), hits give low values

Measured: normalized growth

COc1cc(C(F)(F)F)cc(C(F)(F)F)c1C(=O)Nc1cc(C(F)(F)F)cc(C(F)(F)F)c1
inactive: [1] 1.03 | [2] 1.02 | [3] 1.02 | [4] 1.04 | [5] 1 | [6] 1.01 | [7] 1.01 | [8] 1.11 | [9] 1.04 | [10] 1.01 | [11] 1 | [12] 1.03 | [13] 0.998 | [14] 1.03 | [15] 1.01 | [16] 1.08 | [17] 1.01 | [18] 1.01 | [19] 1.01 | [20] 1 | [21] 1.01 | [22] 1.03 | [23] 1.01 | [24] 1.03 | [25] 1.09 | [26] 1.07 | [27] 1.06 | [28] 1.1 | [29] 1.01

COc1ccc(NC(=O)c2cc(C(F)(F)F)cc(C(F)(F)F)c2)cn1
active: [7] 0.92 | [12] 0.539 | [13] 0.926 | [15] 0.636 | [23] 0.938 | [28] 0.611
inactive: [1] 0.964 | [2] 0.938 | [3] 0.968 | [4] 0.928 | [5] 1.05 | [6] 0.942 | [30] 0.959 | [8] 0.826 | [9] 0.925 | [10] 0.959 | [11] 0.893 | S. cerevisiae deletion strains, locus YKL190W, strain CNB1, hits give low values 0.947 | [14] 0.781 | [16] 0.927 | [17] 0.949 | [18] 0.98 | [20] 0.953 | [21] 0.983 | [22] 0.895 | [24] 0.9 | [25] 0.867 | [26] 0.963 | [27] 0.908 | [29] 0.931

CC(=O)OCC1=C(C(=O)O)N2C(=O)C(NC(=O)CSc3ccncc3)C2SC1 (stereo not given)
inactive: [31] 0.974 | [32] 0.991 | [33] 1.02 | [30] 0.99 | [18] 0.974 | [34] 1 | [35] 1 | [36] 1 | [37] 1.02 | [26] 1.01

CC1=C(CC(=O)O)c2cc(F)ccc2/C1=C\c1ccc(S(C)(=O)=O)cc1
inactive: [1] 1.02 | [31] 0.996 | [32] 0.99 | [5] 0.989 | S. cerevisiae deletion strains, locus YDR363W, strain ESC2, hits give low values 1.02 | [33] 1 | [30] 1.04 | [19] 0.946 | [21] 0.982 | [34] 0.98 | [35] 0.979 | [36] 0.99 | [23] 1 | [37] 0.973 | [26] 1.05

COc1ccc(/C=C2\CSc3ccc(F)cc3C2=O)cc1
active: [8] 0.771 | S. cerevisiae deletion strains, locus YLR113W, strain HOG1, hits give low values 0.763
inactive: S. cerevisiae deletion strains, locus YAR019C, strain CDC15, hits give low values 0.955 | S. cerevisiae deletion strains, locus YBL105C, strain PKC1, hits give low values 0.96 | S. cerevisiae deletion strains, locus YBR135W, strain CKS1, hits give low values 0.951 | S. cerevisiae deletion strains, locus YBR136W, strain MEC1, hits give low values 0.971 | S. cerevisiae deletion strains, locus YBR160W, strain CDC28, hits give low values 0.961 | S. cerevisiae deletion strains, locus YDL017W, strain CDC7, hits give low values 0.966 | S. cerevisiae deletion strains, locus YDL028C, strain MPS1, hits give low values 0.931 | [4] 0.968 | S. cerevisiae deletion strains, locus YDL108W, strain KIN28, hits give low values 0.955 | S. cerevisiae deletion strains, locus YDL132W, strain cdc53, hits give low values 0.947 | S. cerevisiae deletion strains, locus YDL214C, strain PRR2, hits give low values 0.932 | S. cerevisiae deletion strains, locus YDR052C, strain DBF4, hits give low values 0.977 | S. cerevisiae deletion strains, locus YDR054C, strain cdc34, hits give low values 0.953 | S. cerevisiae deletion strains, locus YDR226W, strain ADK1, hits give low values 0.965 | S. cerevisiae deletion strains, locus YDR477W, strain SNF1, hits give low values 0.916 | S. cerevisiae deletion strains, locus YER123W, strain YCK3, hits give low values 0.896 | S. cerevisiae deletion strains, locus YER133W, strain GLC7, hits give low values 0.916 | S. cerevisiae deletion strains, locus YFL009W, strain cdc4, hits give low values 0.934 | S. cerevisiae deletion strains, locus YFL029C, strain CAK1, hits give low values 0.947 | S. cerevisiae deletion strains, locus YFR003C, strain YPI1, hits give low values 0.96 | S. cerevisiae deletion strains, locus YFR019W, strain FAB1, hits give low values 0.953 | S. cerevisiae deletion strains, locus YFR028C, strain CDC14, hits give low values 0.93 | S. cerevisiae deletion strains, locus YGR040W, strain KSS1, hits give low values 0.917 | S. cerevisiae deletion strains, locus YGR052W, strain FMP48, hits give low values 0.939 | S. cerevisiae deletion strains, locus YGR092W, strain DBF2, hits give low values 0.925 | S. cerevisiae deletion strains, locus YHR079C, strain IRE1, hits give low values 0.909 | S. cerevisiae deletion strains, locus YHR082C, strain KSP1, hits give low values 0.949 | S. cerevisiae deletion strains, locus YHR205W, strain SCH9, hits give low values 0.899 | S. cerevisiae deletion strains, locus YIL147C, strain SLN1, hits give low values 0.969 | S. cerevisiae deletion strains, locus YJL095W, strain BCK1, hits give low values 0.9 | S. cerevisiae deletion strains, locus YJL128C, strain PBS2, hits give low values 0.91 | S. cerevisiae deletion strains, locus YJL157C, strain FAR1, hits give low values 0.927 | S. cerevisiae deletion strains, locus YJR016C, strain ILV3, hits give low values 0.973 | S. cerevisiae deletion strains, locus YJR066W, strain TOR1 (second series), hits give low values 0.909 | S. cerevisiae deletion strains, locus YJR066W, strain TOR1, hits give low values 0.874 | S. cerevisiae deletion strains, locus YKL048C, strain ELM1, hits give low values 0.949 | S. cerevisiae deletion strains, locus YKL067W, strain YNK1, hits give low values 0.911 | S. cerevisiae deletion strains, locus YKL101W, strain HSL1, hits give low values 0.927 | S. cerevisiae deletion strains, locus YKL193C, strain SDS22, hits give low values 0.941 | S. cerevisiae deletion strains, locus YKL203C, strain TOR2, hits give low values 1.01 | S. cerevisiae deletion strains, locus YLR133W, strain CKI1, hits give low values 0.949 | S. cerevisiae deletion strains, locus YLR403W, strain SFP1, hits give low values 0.928 | S. cerevisiae deletion strains, locus YML070W, strain DAK1, hits give low values 0.91 | S. cerevisiae deletion strains, locus YMR001C, strain CDC5, hits give low values 0.952 | S. cerevisiae deletion strains, locus YMR205C, strain PFK2 (second series), hits give low values 0.942 | S. cerevisiae deletion strains, locus YMR277W, strain FCP1, hits give low values 0.929 | S. cerevisiae deletion strains, locus YNL006W, strain LST8, hits give low values 0.967 | S. cerevisiae deletion strains, locus YNL020C, strain ARK1, hits give low values 0.955 | S. cerevisiae deletion strains, locus YNL161W, strain CBK1, hits give low values 0.951 | S. cerevisiae deletion strains, locus YNL183C, strain NPR1, hits give low values 0.935 | S. cerevisiae deletion strains, locus YNL207W, strain RIO2, hits give low values 0.969 | S. cerevisiae deletion strains, locus YNL222W, strain SSU72, hits give low values 0.952 | S. cerevisiae deletion strains, locus YNL307C, strain MCK1 (second series), hits give low values 0.927 | S. cerevisiae deletion strains, locus YOL078W, strain AVO1, hits give low values 0.94 | S. cerevisiae deletion strains, locus YOL136C, strain PFK27, hits give low values 0.902 | S. cerevisiae deletion strains, locus YOR061W, strain CKA2, hits give low values 0.933 | S. cerevisiae deletion strains, locus YOR119C, strain RIO1, hits give low values 0.95 | S. cerevisiae deletion strains, locus YOR231W, strain MKK1, hits give low values 0.879 | S. cerevisiae deletion strains, locus YOR329C, strain SCD5, hits give low values 0.964 | S. cerevisiae deletion strains, locus YPL031C, strain PHO85, hits give low values 0.914 | S. cerevisiae deletion strains, locus YPL153C, strain RAD53, hits give low values 0.929 | S. cerevisiae deletion strains, locus YPL204W, strain HRR25, hits give low values 0.912 | S. cerevisiae deletion strains, locus YPL209C, strain IPL1, hits give low values 0.959 | S. cerevisiae deletion strains, locus YPL256C, strain CLN2, hits give low values 0.87 | S. cerevisiae deletion strains, locus YPR025C, strain CCL1, hits give low values 0.958 | S. cerevisiae deletion strains, locus YPR106W, strain ISR1, hits give low values 0.962 | S. cerevisiae deletion strains, locus YPR111W, strain DBF20, hits give low values 0.938 | S. cerevisiae deletion strains, strain NNK1, hits give low values 0.962 | S. cerevisiae deletion strains, strain TSCII, hits give low values 0.946
